The record followed here is PubChem BioAssay (NCATS).

The nature of assay [1]: qHTS assay for small molecule agonists of the antioxidant response element (ARE) signaling pathway (AID 651741; active = well fitted activation curve with a large enough effect in the signal ratio; the % refers to the signal ratio; also: potency is read from the fitted curve at half-maximal effect). A digest of the protocol: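 Quantitative HTS in HepG2 cells stably expressing an ARE-beta-lactamase reporter; 16 h compound exposure at 37 C, followed by 2 h room-temperature incubation with LiveBLAzer B/G FRET substrate and fluorescence measurement.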
(qHTS replaces the single test concentration by a dilution series.)

Assay [2] is described as follows: qHTS assay for environmental chemicals that activate the Aryl hydrocarbon Receptor (AhR) signaling pathway (AID 651777). Also: % of control where 0% means no effect; nearly all actives have a fitted effect of over 15% in size. Conditions: 1A2-DRE human hepatoma cells, luciferase, 24 h; activation: hits give high values. A digest of the protocol:
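Luminescence read-out: One-Glo added for 30 min at RT after 24 hr compound treatment (37 C, 5% CO2) of human hepatoma cells expressing a DRE/CYP1A2 promoter–luciferase reporter; increased signal indicates AhR activation.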

Assay [3] has as its target Peroxisome proliferator-activated receptor alpha (Homo sapiens) (UniProt Q07869). Kind of assay: qHTS assay for small molecule agonists of the peroxisome proliferator-activated receptor alpha (PPARalpha) signaling pathway (AID 651778). Also: % of control where 0% means no effect. The following applies: PathHunter PPARalpha complementation, chemiluminescence, 6 h; max response: hits give high values. A digest of the protocol: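 Chemiluminescence from complemented enzyme reported PPARalpha activation in cells after 6 hr of compound treatment at 37 C. The detection reagent was incubated for 60 min at room temperature, and compounds were scored as agonists.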

Assay [4] in a line: qHTS assay for small molecule agonists of the antioxidant response element (ARE) signaling pathway measured by Nrf2-dependant transcriptional activity (AID 720636; active = well fitted curve in the direction sought with a large enough effect in the repeat runs; an effect the other way counts as inactive or inconclusive;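 also: HepG2 cells with an ARE-driven luciferase reporter; % of control where 0% means no effect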). A digest of the protocol: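 HepG2 ARE-luc reporter line, 1% dialyzed FBS; 6 hr attachment at 37 C, compound pinned in, 16 hr at 37 C/5% CO2; ONE-Glo, 30 min RT, luminescence read.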
For assay [5], the target named is Arylsulfatase A (Homo sapiens) (UniProt P15289). The assay is described as follows: qHTS screen for enhancers of Arylsulfatase A (ASA1): LOPAC Validation Assay (AID 720538). Also: 0% is about no effect. A digest of the protocol:
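Read-out: fluorescence at Ex=525/Em=598 nm after 1N NaOH final stop. Patient fibroblasts carrying ASA-I179S had 48h compound exposure, then 14h room-temperature pNCS hydrolysis (0.5mM final) in lysis buffer. Signal increase = enhanced activity.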

The nature of assay [6]: qHTS for compounds that reverse cellular toxicity of Amyloid beta (A-beta) peptide in yeast: LOPAC Validation Assay (AID 720559).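 Also: plate controls were DMSO for no effect and equimolar ferric chloride plus clioquinol rescue for full effect.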 A digest of the protocol:
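OD600 growth readout after 48 hr at 30 C; A-beta-toxic yeast plus pinned compounds in medium. Normalization: DMSO = negative, equimolar FeCl3 + clioquinol = positive.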

Assay [7] is described as follows: qHTS for Activators of Parkin Expression: LOPAC Validation Assay (NLuc Reporter) (AID 720572; also: potency is read from the fitted curve at half-maximal effect;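 as to activation: 0% = DMSO and 100% = positive control compound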). A digest of the protocol: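 Parkin promoter-driven FLuc/NLuc neuronal reporter cells; 24 h plating, 7-pt dose response, 24 h at 37 C/5% CO2; FLuc then NanoLuc reagent, 10 min each, luminescence; DMSO/positive control normalized.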
A short description of assay [8]: qHTS for Activators of Parkin Expression: LOPAC Validation Assay (FLuc Reporter) (AID 720573;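 also: 0% = DMSO and 100% = positive control compounds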). A digest of the protocol:
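FLuc luminescence read-out from a neuronal line expressing a Parkin-promoter-driven coincidence reporter. Cells treated 24 h at 37 C, 5% CO2 with compounds at 7 concentrations; signal increase normalized to DMSO and positive control.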

The nature of assay [9]: qHTS assay for small molecule activators of the p53 signaling pathway (AID 651743; active = well fitted activation curve with a large enough effect in the signal ratio, not every such curve was filed as active; the % refers to the signal ratio; also: series mostly up to about 92 µM; % of control where 0% means no effect). The following applies: HCT-116 p53RE-bla, beta-lactamase FRET ratio, 16 h; activation: hits give high values. A digest of the protocol: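 Read-out is fluorescence intensity from the LiveBLAzer B/G FRET substrate, added for 2 hours at room temperature after HCT-116 p53RE-bla cells had been incubated with compounds for 16 hours at 37 C.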

The nature of assay [10]: qHTS assay for small molecule activators of the nuclear factor-kappa B (NF-kB) signaling pathway (AID 651749; active = well fitted activation curve with a large enough effect in the signal ratio; the % refers to the signal ratio; also: series mostly up to about 77 µM; % of control where 0% means no effect). The following applies: NF-kB-bla ME-180 cells, beta-lactamase FRET ratio, 16 h; hits give high values. A digest of the protocol:
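Readout: beta-lactamase reporter driven by an NF-kB response element, detected fluorescently as loss of FRET. Cells were the ME-180 line, treated 16 hr at 37C with pin-transferred compound.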

A number with no mark means an inactive call. Inconclusive results are not listed. Activity calls are given as the source filed them. Unless noted, calls follow the shape of the dose curve; as a rule, active = well fitted curve in the direction sought with a large enough effect; inconclusive = small, poorly fitted or top-dose-only effect, or another doubt; inactive = no such curve, though single readings can be large; an effect the other way counts as inactive or inconclusive.

Chain of Peroxisome proliferator-activated receptor alpha (Homo sapiens) (Q07869 whole entry, looked up): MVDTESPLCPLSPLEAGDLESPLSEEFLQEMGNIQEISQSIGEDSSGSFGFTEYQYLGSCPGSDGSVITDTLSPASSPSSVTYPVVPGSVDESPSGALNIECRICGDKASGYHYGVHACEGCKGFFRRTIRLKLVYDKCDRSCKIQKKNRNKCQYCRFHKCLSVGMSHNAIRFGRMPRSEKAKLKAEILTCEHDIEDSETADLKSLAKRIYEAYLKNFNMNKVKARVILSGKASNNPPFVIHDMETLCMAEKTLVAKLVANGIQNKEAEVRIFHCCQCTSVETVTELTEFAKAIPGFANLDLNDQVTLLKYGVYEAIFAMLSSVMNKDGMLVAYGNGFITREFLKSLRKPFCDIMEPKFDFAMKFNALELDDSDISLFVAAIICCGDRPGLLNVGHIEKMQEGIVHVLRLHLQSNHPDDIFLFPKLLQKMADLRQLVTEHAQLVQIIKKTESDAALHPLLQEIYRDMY
Chain of Arylsulfatase A (Homo sapiens) (P15289 whole entry, looked up): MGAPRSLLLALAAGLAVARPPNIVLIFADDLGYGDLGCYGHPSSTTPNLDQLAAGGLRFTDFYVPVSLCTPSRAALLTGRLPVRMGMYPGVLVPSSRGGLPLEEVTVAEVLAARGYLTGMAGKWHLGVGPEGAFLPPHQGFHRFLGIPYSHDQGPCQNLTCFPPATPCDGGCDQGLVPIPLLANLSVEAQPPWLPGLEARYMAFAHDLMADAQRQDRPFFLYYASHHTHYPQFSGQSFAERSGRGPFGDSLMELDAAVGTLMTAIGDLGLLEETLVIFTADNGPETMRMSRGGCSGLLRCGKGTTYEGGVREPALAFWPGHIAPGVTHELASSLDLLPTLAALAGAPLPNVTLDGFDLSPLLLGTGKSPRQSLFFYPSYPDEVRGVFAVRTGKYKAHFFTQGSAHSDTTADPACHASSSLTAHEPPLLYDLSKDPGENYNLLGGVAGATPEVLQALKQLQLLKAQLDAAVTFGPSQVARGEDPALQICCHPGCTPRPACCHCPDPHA

For the compound `N#Cc1nn(-c2c(Cl)cc(C(F)(F)F)cc2Cl)c(N)c1S(=O)C(F)(F)F` (configuration not stated), in assay [1], the Potency was 61.1 µM (active). Besides, the activation in assay [2] was 2.36%. In assay [3], the max response is -0.478%. Besides, in assay [4], the Potency result is “inactive”.

In the case of `NC(=O)CN1CCCC1=O`, the Potency entry in assay [5] and in [7] was “inactive” throughout. Besides, the compound was called inactive in assay [6] and in assay [8].

Turning to `COP(=O)(OC)C(O)C(Cl)(Cl)Cl` (configuration not stated), the Potency in [1] is 19.3 µM (active). Also, the activation in assay [9] is 6.58%; in assay [10], 1.93%; in assay [2], 1.53%. Further, the max response in assay [3] is -2.06%.

With `Cc1ccc(N=CN(C)C=Nc2ccc(C)cc2C)c(C)c1`, in assay [1], the Potency was 24.3 µM (active). For the same compound, in assay [9], the activation was 15.6%. For the same compound, in assay [4], the Potency result is “inactive”.

Consider `COC(=O)C1=C(C)NC(C)=C(C(=O)OC)C1c1ccccc1[N+](=O)[O-]`, for which the Potency in assay [7] is 23.1 µM (active).
